# Screening data (PubChem)
# sPLA2-III inh: Blocks human group III sPLA2 activity. QFRET BODIPY PC-A2 liposome hydrolysis, fluorescence. hit rate 0.56% among 370,000. inhibition, % at 12.2 µM;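 active = inhibition above mean plus 3 SD of compounds lying within the high and low control bounds, cut at about 19% in these data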;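 also: 0% = median of test compound wells and 100% = no enzyme DMSO wells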
# PLCb3 inh: inhibitors of human phospholipase C beta3; Q01970; Purified PLC-beta3, fluorogenic substrate, fluorescence; inhibition, % at 12.2 µM; hit rate 0.18% among 370,000; AID 720704; in the data active = inhibition above about 11%;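 also: 0% = median of compound wells on plate and 100% = full blocker control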
# PLCg1 inh: inhibitors of human phospholipase C gamma1; P19174; hit rate 0.84% among 370,000; purified PLC-gamma1, fluorogenic substrate, fluorescence; inhibition, % at 12.2 µM; in the data active = inhibition above about 9.5%
# ADAM10 inh: inhibits human ADAM10; recombinant ADAM10, EDANS/DABCYL FRET peptide cleavage, 3 h; AID 720582; hit rate 0.62% among 370,000; inhibition, % at 7 µM;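 active = inhibition above a per-campaign cutoff equal to the mean of compounds falling between control-based bounds plus 3 SD, cut at about 20% in these data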;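 also: 0% = DMSO wells while the 100% control is not disclosed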
# ADAM17 inh: inhibitors of human ADAM17; AID 720648; hit rate 0.83% among 370,000; recombinant ADAM17, EDANS/DABCYL FRET peptide cleavage; P78536; inhibition, % at 6.95 µM;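 active = inhibition above the mean of compounds lying between control limits plus 3 SD, set per campaign, cut at about 8.5% in these data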;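 also: 0% = DMSO-only wells as the low control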
# Target sequence (P78536 215-824 limits assumed): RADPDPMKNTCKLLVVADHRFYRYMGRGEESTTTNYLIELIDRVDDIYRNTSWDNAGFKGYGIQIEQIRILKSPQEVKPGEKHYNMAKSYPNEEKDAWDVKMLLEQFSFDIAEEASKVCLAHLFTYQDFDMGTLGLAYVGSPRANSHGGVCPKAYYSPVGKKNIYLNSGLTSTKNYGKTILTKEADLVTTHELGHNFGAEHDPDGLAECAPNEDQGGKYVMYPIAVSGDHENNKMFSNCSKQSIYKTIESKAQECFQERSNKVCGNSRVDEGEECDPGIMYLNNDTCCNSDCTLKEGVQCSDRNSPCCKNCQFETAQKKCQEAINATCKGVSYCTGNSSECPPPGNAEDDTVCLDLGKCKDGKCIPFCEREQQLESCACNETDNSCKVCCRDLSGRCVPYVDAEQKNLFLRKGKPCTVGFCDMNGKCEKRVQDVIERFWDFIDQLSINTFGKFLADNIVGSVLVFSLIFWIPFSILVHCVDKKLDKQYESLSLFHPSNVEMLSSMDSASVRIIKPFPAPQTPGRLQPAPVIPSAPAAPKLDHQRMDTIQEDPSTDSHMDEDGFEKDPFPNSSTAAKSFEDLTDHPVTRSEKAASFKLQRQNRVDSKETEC
# proKLK7 act: proKLK7 (human) activation, primary screen | activation, % at 7 µM | purified proKLK7, EDANS-DABCYL substrate fluorescence; 100% is mature enzyme control, 0% vehicle | hit rate 0.9% among 370,000 | P49862;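 active = activation above the mean of all tested compounds plus 3 SD, computed per campaign excluding outliers beyond control limits, cut at about 13% in these data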
# proKLK7 act conf: proKLK7 activation, confirmation. shares compounds with proKLK7 act. purified proKLK7, EDANS-DABCYL substrate fluorescence; scaled: vehicle 0, mature enzyme 100. activation, % at 7 µM. hit rate 68% among 3,200. AID 686949;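 active = activation, as change over the incubation, above the mean of all tested compounds plus 3 SD, cut at about 13% in these data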
# EDANS-DABCYL int: fluorescence interference counter-screen for KLK7 activators | shares compounds with proKLK7 act | EDANS-DABCYL substrate fluorescence interference, no enzyme, 4 h; solvent 0%, active enzyme control 100% | activation, % at 7 µM | hit rate 80% among 3,200 | AID 686952;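 active = activation above the all-compound mean plus 3 SD, ignoring values outside control-based bounds, cut at about 4.8% in these data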;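 also: value is the 4 h activation minus the activation read at time zero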
# EDANS interf: optically interferes with EDANS-DABCYL fluorescence, kallikrein-7 activator counter-screen. shares compounds with proKLK7 act. EDANS-DABCYL peptide fluorescence interference, no enzyme. EC50, µM. hit rate 20% among 250;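 active = compounds that raise the fluorescence signal in this interference counterscreen, with EC50 at or below 10 µM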;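 also: intact quenched peptide substrate alone read at 355 nm excitation and 520 nm emission; signal is fluorescence gain from T0 to T4 after four hours at room temperature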
# * hit, by the source's call; i = inactive; . = no result given. Sampled rows, rich in hits. Any-hit rate of the full collection: about 3.4%.
SMILES,sPLA2-III inh,PLCb3 inh,PLCg1 inh,ADAM10 inh,ADAM17 inh,proKLK7 act,proKLK7 act conf,EDANS-DABCYL int,others
N#Cc1ccccc1NC(=S)NC(=O)c1cccs1,6,-22,-11,-40,-20,14*,14*,16*,
Cc1cc(-c2ccc(C(=O)O)s2)cnc1N,9,i,i,i,i,31*,61*,70*,
CC1CC2(CCCCC2)Nc2ccc3ccccc3c21 (stereo not given),4,-28,-22,-55,-17,-5,.,.,
CCCCc1cccc2[nH]cc(C)c12,-3,-11,-5,0,-2,1,.,.,
Cc1ccc(Nc2ccc(S(=O)(=O)N3CCOCC3)cc2[N+](=O)[O-])c(C)c1,2,8,6,11,3,1,.,.,
Cc1ccc(C(C(=O)NC2CCCC2)N(C(=O)CNC(=O)c2cccs2)c2cccnc2)o1 (stereo not given),1,0,-1,-2,-1,0,.,.,
CCN1C(=O)c2cccc3c(S(=O)(=O)NCCCN4CCOCC4)ccc1c23,3,i,i,-273,-78,51*,44*,43*,
COc1ccccc1-c1c(C)oc2c(CN3CCN(C)CC3)c(O)ccc2c1=O,2,i,i,i,i,62*,60*,74*,
O=C1Nc2ccc(S(=O)(=O)N3CCCC3)c3cccc1c23,6,-499,-354,-215,-75,5,.,.,
C=CCn1c(-c2cccn(Cc3cccc(Cl)c3)c2=O)n[nH]c1=S,8,-17,-13,-38,-12,4,.,.,
CC(C)C(=O)Nc1sc2c(c1-c1nc3ccccc3[nH]1)CCCC2,17,i,i,i,-322,496*,-8,4.7*,
Cc1ccc(NC(=O)c2cc3cc(OC(F)(F)F)ccc3[nH]2)cc1,7,-34,-22,-36,-21,-1,.,.,
COc1cc2c(cc1OC)C(=S)NC1(CCCC1)C2,12,0,-1,-6,-2,1,.,.,
CC[C@@H](C)[C@H](NC(=O)CNC(=O)Cc1c(C)c2c(cc(C)c3c(C)coc32)oc1=O)C(=O)O,-7,i,i,i,-316,24*,-39,-44,
Cc1ccc(-c2cc(NC=O)c3ncc(-c4cccc(C(=O)N(C)C)c4)n3c2)cc1,-4,-56,-43,-48,-14,-2,.,.,
CC(=O)Oc1cc(OC(C)=O)c2c(=O)c(-c3ccc4c(c3)OCCCO4)c(C)oc2c1,-7,-303,-219,-266,-105,29*,169*,137*,
COc1cc2c(cc1NC(=O)CSc1nnc(-c3cccc(Cl)c3)n1Cc1ccco1)oc1ccccc12,6,-1,0,-8,-1,0,.,.,
Cc1cc(N2CCN(CCO)CC2)n2nc(C)nc2n1,7,-7,-4,0,0,0,.,.,
COC(=O)[C@]12C[C@H](CC(=O)NCC3CCCCC3)C(=O)N(Cc3ccco3)C1=C[C@H](C1CCCC1)O[C@@H]2C,-7,4,0,5,1,0,.,.,
COc1ccc2nc3ccccc3[n+]([O-])c2c1,-26,i,i,i,-140,27*,32*,34*,
CCOC(=O)C[n+]1ccc2c([nH]c3ccccc32)c1C,-3,i,i,i,-475,36*,47*,72*,
COc1ccc(-c2cnc3cccnn23)cn1,8,i,i,i,-200,39*,27*,38*,
COc1ccc(C2C3=C(CCCC3=O)Nc3nc(C(F)(F)F)nn32)c(OC)c1OC (stereo not given),-2,-2,-3,-18,-8,23*,38*,36*,
CCOC(=O)NN1C(=O)c2ccccc2NC1c1cccs1 (stereo not given),4,-380,-289,i,-203,14*,16*,15*,
CCCCNC(=O)C[C@H]1C[C@@]2(C(=O)OC)C(=C[C@H](COCc3ccccc3)O[C@@H]2C)N(CCc2ccc(OC)c(OC)c2)C1=O,-7,2,0,-1,-1,1,.,.,
SMILES,sPLA2-III inh,PLCb3 inh,PLCg1 inh,ADAM10 inh,ADAM17 inh,proKLK7 act,proKLK7 act conf,EDANS-DABCYL int,others
CC1=C(C#N)C(c2cccnc2)C2=C(CCCC2=O)N1 (stereo not given),3,i,i,i,-387,17*,51*,64*,
COc1ccc2oc(=O)c(-c3nnc(NCc4ccco4)s3)cc2c1,1,i,i,-306,-98,35*,-78,-81,
COc1ccc(OC)c(CN2C(=O)CCCCC2(C)c2nnnn2C2CCCC2)c1 (stereo not given),3,6,-3,-2,-1,0,.,.,
Cn1c(C(=O)N2CCOCC2)cc2c(=O)n3ccccc3nc21,1,i,i,i,i,61*,73*,84*,
Cc1ccc(N2CN(Cc3cccnc3)CNC2=S)c(C)c1,8,3,0,-9,0,0,.,.,
CCOC(=O)Cc1ccc(NC(=O)c2cccc([N+](=O)[O-])c2)cc1,2,2,-1,-9,-3,0,.,.,
COc1ccc(C2Nc3ccccc3C(=O)N2NS(=O)(=O)c2ccccc2)cc1 (stereo not given),1,-118,-110,-163,-60,17*,9,7.7*,
C=C(C)Cn1c2ccc(NC(=O)NCc3ccccc3)cc2c(=O)n1C,3,i,-459,i,i,28*,32*,26*,EDANS interf=>70
CCn1cc(CNC(=O)CSc2nc(-c3ccc(OC)c(OC)c3)cc(C(F)(F)F)n2)c(C)n1,-6,i,i,-414,-119,21*,4,8.2*,
Cc1[nH]nc2c1C(c1cccc(C(F)(F)F)c1)NC2=O (stereo not given),-2,-1,2,-10,-1,0,.,.,
O=C(CSc1nnc(-c2cnccn2)n1-c1ccccc1)Nc1ccc2c(c1)OCCO2,4,2,0,-6,-3,0,.,.,
Cc1cc(C)c2c(n1)nn1c(C)c(CCC(=O)NCc3ccco3)c(C)nc21,2,i,-474,i,-190,15*,-23,-26,
COCCNC(=O)COC(=O)c1cc(-c2ccc(OC)cc2)nc2ccccc12,-13,i,i,-335,-100,137*,108*,119*,
Cc1ccc2nc(NC(=S)NC(=O)c3cccs3)sc2c1,3,-2,0,-9,-1,0,.,.,
CC(=O)c1cc2c(cc1NS(=O)(=O)c1ccccc1C)OCO2,1,-9,-6,-7,-3,0,.,.,
